Measurements from the supplement of paper PMC11417369.
Whole data set: some 25,000 sequences, median “ln(normalized median fluorescence intensity)” near 7.1, cut for the highest 2% near 10. This is one part of a sample in which the highest values are shown more often than they occur.

Tested on: PfSIP2 AP2 domain 1 (GST-tagged)
Experiment: gcPBM binding intensity (ln(normalized median fluorescence intensity)); higher = stronger DNA binding
Method in brief: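 Binding intensity is defined as the maximum Masliner-normalised natural-log median intensity across replicate spots for either probe orientation. It was measured on an Agilent 4 × 180k array of primer-extended double-stranded 36-bp intergenic genomic probes and negative controls, to which GST-tagged P. falciparum DNA-binding domains made in E. coli were applied for 1 h in 1× PBS with 1% milk, 0.2 mg/ml BSA, 0.5% salmon testes DNA and 0.03% Triton X-100. Detection was by Alexa488 anti-GST antibody and scanning at 488 nm.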

| Sequence | gcPBM binding intensity (ln) |
| --- | --- |
| TTTTGTTACTTTTATGTGCACTTATAAAACGAACTA [GTGCAC_site9551] | 10.3 |
| AAATAAAAAAAGAAACGTACATATATTGGTTTCGTC [XGTACX_site3510] | 6.96 |
| CATATAATTTTATGGGTGCATTTTTTTGTAAGACCA | 11.1 |
| ATAGAACAATTCAGAAGTACATAAAAAGAAAAATTT [XGTACX_site3015] | 6.9 |
| CAATAGTTCTTATGGGTGCAAACCACATATATATAA [GTGCAC_site9606] | 11.3 |
| TATATGTTTACTTAATGTACTTACATTTTTATAACA [XGTACX_site1100] | 6.91 |
| TATGGTATATACAACACACACACATATGTATATATA [CACACA_site927] | 7.14 |
| TATAAAAGTGGACACACACACATATATATATATATA [CACACA_site4673] | 9.47 |
| TTCATATTCGATAAAGTGCATTAATTTTATTTATCA | 8.36 |
| AGGAGGATATTACACAGTACCCAGGAAATCTACGGA [XGTACX_site4878] | 6.82 |
| CATATTATTATTTTGGTGCATACTTATATATATTTT | 9.74 |
| CATTTTTCTATATGTGCATGTAAGATAAGAATAATT [TGCATGCA_site107] | 8.22 |
| TGGGCACCCATATACACACACAAATACAATGATAAA [CACACA_site4762] | 8.64 |
| ATAAAATATATATGCACACACATATATATTTCATAC [CACACA_site3547] | 7.24 |
| TGTGTATAAGTCACTTGTACTAGTAGTAAAAAAAAA [XGTACX_site4341] | 6.85 |
| ATATAATCTGAGTGCACACAAATAAATAAACATACA [CACACA_site422] | 10.4 |
| CACACCCACCAACACACACACACACCCACCCATATA [CACACA_site366] | 7.11 |
| AATAATAAAATAAAGGCATGCACAATATGCTATAAA [TGCATGCA_site645] | 7.49 |
| ATTATATATAAGAAGAGTACTGAATATGTGCAATAT [XGTACX_site4471] | 7.43 |
| TATATTATCAAAATGGTGCAATAATTTCTATATTAT [GTGCAC_site9772] | 9.9 |
| AATAAATAAATAAATAAATATATATATATATATATA [GTGCAC_negctrl_site224] | 9.48 |

| Sequence | gcPBM binding intensity (ln) |
| --- | --- |
| ATTCACAAATATATGGTGCATAATATATATATATAT [GTGCAC_site9674] | 10.6 |
| AGCAAGACGGGGTGCACACAAACTAATATGCCGAAT [CACACA_site159] | 12.1 |
| TTTATATTAATTGATGTGCACTGAAATATTTGTCCA [GTGCAC_site9655] | 10.2 |
| TATGCAAGGAACCACACACACACACGGAAATGTATA [CACACA_site6490] | 6.94 |
| TCTATTAACTGATGTGCATGTTATAACCTAGAAGTA [TGCATGCA_site359] | 7.42 |
| TACTATCTATACAATACACACAAAAAAAAAAAAATA [CACACA_site3981] | 6.95 |
| TATATAACATATAACACACATACTTAGTATTACATA [CACACA_site3099] | 7 |
| TTTTATAATCATAATAGTACTTTTTCTTTTTCACAT [XGTACX_site5017] | 6.7 |
| TATACAATATAAAATACACACGCACCCAAAAAAAAA [CACACA_site9174] | 10.4 |
| CTCAAATGTTATTGTAGTACCTAAAAAATATATTCT [XGTACX_site1970] | 6.97 |
| AACATATATAAATACACACACATATATATATGAAAT [CACACA_site4312] | 7.05 |
| ATACATTCAAAATATACACACATATATATATAATAT [CACACA_site950] | 7.13 |
| ATTTTTATGTTGAAAAGTACTTGAATCCCATGTAAC [XGTACX_site4453] | 7.09 |
| TTTATATTTATCCAAAGTACTTTTTAAAAACATACC [XGTACX_site4518] | 7.36 |
| ATCATATTTATATTGGTGCATTATGCATGAAATTTA [GTGCAC_site9571] | 9.94 |
| TTATTTTATTTTTGTGCACACTGATAAATTGAAAAG [CACACA_site2949] | 10.2 |
| AAAATTAAAAATAACACACACATATTTATATTTATA [CACACA_site7329] | 6.87 |
| TTTTTTATTTTGTGCACACACATAAAAATATAAATA [CACACA_site6497] | 9.8 |
| TTTTTTTGTTTTGTTTTTTTTTTTTTTTTTTTTTTG [CACACA_negctrl_site570] | 6.76 |
| TAATATATGTATTGCACACCTATAACCATTATTTCT [CACACA_site1498] | 7.06 |
| AATATAAATATAAATATAAATATATATATATATATA [TGCATGCA_negctrl_site603] | 9.38 |

| Sequence | gcPBM binding intensity (ln) |
| --- | --- |
| TTTTGTTCATACAAATTGGAACAAGACAAAAATATA [XGTACX_negctrl_site327] | 7.16 |
| CAAACAATTAAACAAACACACATATACAAGTATATA [CACACA_site8639] | 7 |
| AAAAAAAAAAAAAGTGCACACTTTTAATATAAATAT [CACACA_site3314] | 10.8 |
| AAAAAAAAATATAACAGTACATAAACATATGAATAT [XGTACX_site7093] | 6.91 |
| GTAGATATTTATTGAGTGCATGTTATAAAGGGAAAA [GTGCAC_site9481] | 9.62 |
| TATATTATTAATTAAGCACACATTATTTTTATAATA [CACACA_site3982] | 6.89 |
| AATATACATAACAAGGTGCAAAAAATATTGTTCATA [GTGCAC_site9499] | 10.9 |
| TTAATATTGTATTTCACACATAATTTAATATACTCA [CACACA_site5678] | 6.87 |
| TATGAAGTGCACAATACACACTAATTCTATATAAAT [CACACA_site7269] | 11.2 |
| CATGTATTTTATATTACACACTAATATTATATATAT [CACACA_site1508] | 7.51 |
| AAAAAAAAAAAAAAAGCACACACCAATGAGCAGCTT [CACACA_site1845] | 7.62 |
| AGCATTAAAAATGGAATGGAATTAAGCTATATATTA [CACACA_negctrl_site1571] | 6.63 |
| AATATTAAACAAAATAAATATATAAAAAATAAATAA [GTGCAC_negctrl_site93] | 6.79 |
| CATAAAAATGGATACACACACATAATATATATATAT [CACACA_site3619] | 9.01 |
| TAATAATAATTAAATTGTACATATAATATAATATAA [XGTACX_site8554] | 7.15 |
| TTTTTTTTTTCTTAGGTGCAAAAAATAAGTATATAT [GTGCAC_site9394] | 10.1 |
| TATGAAAAAATATATACACACATAATAAAGGTATAT [CACACA_site3737] | 6.9 |
| TTTATTTTAAAATATAGTACGCAAATAAAAATAAAT [XGTACX_site7783] | 7.33 |
| CATAATTTAAAAAAGGTGCAAAATGGATAATATATA [GTGCAC_site9657] | 11 |
| TAAAAAATAAGATATACACACATATATTTATTTATA [CACACA_site7158] | 6.72 |
